A number with no mark means an inactive call.
Test system: Vero E6 infected with SARS-CoV-2
Assay: inhibition of SARS-CoV-2 cytopathic effect; higher = more antiviral protection, active = above 15
Conditions: 48 h

SMILES	inhibition of SARS-CoV-2 cytopathic effect (1 nM) [%]	inhibition of SARS-CoV-2 cytopathic effect (8.33 nM) [%]	inhibition of SARS-CoV-2 cytopathic effect (100 nM)	inhibition of SARS-CoV-2 cytopathic effect (833.33 nM)	inhibition of SARS-CoV-2 cytopathic effect (10000 nM)
CNC(=C[N+](=O)[O-])NCCSCc1ccc(CN(C)C)o1 [ranitidine]	2.45	2.26	2.56%	0.8%	1.08%
CCOC(=O)c1c(C)n(C)c2ccc(O)cc12 [mecarbinate]	-0.79	-1.26	-2.84%	-2.4%	-2.61%
Cn1cc(-c2ccncc2)c(-c2ccc(OCc3ccc4ccccc4n3)cc2)n1	-1.42	1.25	1.83%	16% (active)	52.4% (active)
Cc1cccc(/C=N/Nc2cc(N3CCOCC3)n3nc(-c4ccncc4)cc3n2)c1	1.37	4.2	27.3% (active)	19% (active)	13.2%
NP(N)(=O)NC(=O)c1ccc(F)cc1 [flurofamide]	3.53	-1.42	-1.3%	0.9%	5.62%
CC1CCc2cc(F)cc3c(=O)c(C(=O)O)cn1c23 (stereo not given) [flumequine]	-0.77	0.46	-0.95%	-0.27%	-0.64%
Cc1cc(CCCOc2c(C)cc(-c3noc(C(F)(F)F)n3)cc2C)on1 [pleconaril]	2.59	0.33	-1.07%	0.02%	-1.34%
Cc1cnc(NC(=O)Nc2cc(Br)c(C)cc2OC[C@@H]2CNCCO2)cn1	1.08	0.44	1.44%	-2.34%	-10.4%
CC(=O)N(CC(O)CO)c1c(I)c(C(=O)NCC(O)CO)c(I)c(C(=O)NCC(O)CO)c1I (stereo not given) [iohexol]	-1.99	-0.81	-1.68%	-0.74%	2.67%
CN(CCOc1ccc(CC2SC(=O)NC2=O)cc1)c1ccccn1 (stereo not given) [rosiglitazone]	-1.76	-2.53	-4.45%	-0.37%	1.48%
O=[N+]([O-])c1cc([N+](=O)[O-])c(/C=C/c2ccc(Cl)c(Cl)c2)cc1/C=C/c1ccc(Cl)c(Cl)c1	2	1.02	-3.12%	-5.26%	-2.22%
N[C@@H](CC(=O)Nc1ccc(Oc2cc(F)c(F)cc2Br)cc1)C(=O)O	-3.45	-0.99	-1.17%	-3.56%	6.38%
Cc1cc(O)cc2c1O[C@](C)(CCC[C@H](C)CCC[C@H](C)CCCC(C)C)CC2 [D-delta-tocopherol]	1.56	0.99	2.25%	0.84%	-0.19%
COC(F)(F)C(Cl)Cl [methoxyflurane]	0.46	5.27	4.68%	0.29%	-1.64%
[O-][S+](c1ccccc1)c1ccc2nnnn2n1 (stereo not given)	2.27	2.68	0.02%	1.7%	14%
O=C(O)c1cc(-c2ccc(F)cc2F)ccc1O [diflunisal]	1.75	-3.3	2.12%	1.36%	0.19%
Cc1ccc(CCCO)c(NCc2ccc3nc(NCCCN4CCOCC4)n(Cc4nc(C)ccc4O)c3c2)c1	0.48	-0.28	-0.6%	-1.09%	-1.76%
COc1ccc(COc2cc3oc(=O)c4cc(C(C)O)ccc4c3cc2OC)cc1 (stereo not given) [palomid-529]	0.28	-1.83	0.02%	-0.05%	1.22%
NCCc1cc[nH]n1 [betazole]	0.58	1.07	2.63%	0.04%	0.97%
C=CC[C@@H]1/C=C(\C)C[C@H](C)C[C@H](OC)[C@H]2O[C@@](O)(C(=O)C(=O)N3CCCC[C@H]3C(=O)O[C@H](/C(C)=C/[C@@H]3CC[C@@H](O)[C@H](OC)C3)[C@H](C)[C@@H](O)CC1=O)[C@H](C)C[C@@H]2OC [tacrolimus]	0.97	1.42	2.56%	1.67%	1.14%

SMILES	inhibition of SARS-CoV-2 cytopathic effect (1 nM) [%]	inhibition of SARS-CoV-2 cytopathic effect (8.33 nM) [%]	inhibition of SARS-CoV-2 cytopathic effect (100 nM)	inhibition of SARS-CoV-2 cytopathic effect (833.33 nM)	inhibition of SARS-CoV-2 cytopathic effect (10000 nM)
CC(C)n1c(/C=C/[C@@H](O)C[C@@H](O)CC(=O)O)c(-c2ccc(F)cc2)c2ccccc21 [fluvastatin]	-0.24	-1.21	1.75%	-1.33%	2.61%
O=Nc1c(-c2c(O)[nH]c3cc(Br)ccc23)[nH]c2ccccc12 [GSK-3-inhibitor-IX]	-0.14	0.68	1.64%	13.8%	-4.11%
O=C(NCCN1CCCCC1)c1ccc(I)cc1 [N-[2-(piperidinylamino)ethyl]-4-iodobenzamide]	0.64	2	-0.15%	-2.57%	-1.77%
NCCCCCc1c[nH]cn1 [impentamine]	-2.08	-1.69	-0.14%	-0.52%	0.02%
S=P(N1CC1)(N1CC1)N1CC1 [thiotepa]	-0.94	1.88	0.45%	-0.47%	2.21%
CSc1ccc(OCc2ncc([N+](=O)[O-])n2C)cc1 [fexinidazole]	-1.82	-1.7	-1.88%	-3.53%	-0.36%
O=C(OCCN1CCCCC1)c1c[nH]c2ccccc12	0.38	2.59	1.63%	-1.42%	-6.53%
Cc1c(CC(C)(C)C(=O)O)n(Cc2ccc(Cl)cc2)c2ccc(F)cc12	3.46	2.25	4.56%	3.57%	1.6%
COc1cc2c(NC3CCN(CC4CCCCC4)CC3)nc(N3CCCN(C(C)C)CC3)nc2cc1OCCCN1CCCCC1	0.74	-1.71	-3.06%	0.36%	-20.7%
CC[C@H](Nc1ncnc2[nH]cnc12)c1nc2cccc(F)c2c(=O)n1-c1ccccc1 [idelalisib]	-1.64	2.2	1.98%	3.57%	-3.36%
FC(F)(F)Oc1ccc2nc(-c3ccc(OCCOCCOc4ccc(-c5nc6ccc(OC(F)(F)F)cc6[nH]5)nc4)cn3)[nH]c2c1	-0.41	1.44	0.99%	3.47%	-6.61%
CC(=O)N[C@@H](Cc1ccc(O)cc1)C(=O)O [N-acetyl-tyrosine]	-0.05	1.2	0.23%	2.56%	4.82%
O=S(=O)(O)Oc1ccc(C(c2ccc(OS(=O)(=O)O)cc2)c2ccccn2)cc1 [sodium-picosulfate]	-1.14	-0.13	0.34%	5.9%	-5.74%
COc1ccsc1CNCC[C@@]1(c2ccccn2)CCOC2(CCCC2)C1	-2.56	3.9	0.92%	1.29%	-0.28%
Cc1cn([C@H]2O[C@@H](CO)[C@H](O)[C@H]2F)c(=O)[nH]c1=O [clevudine]	3.12	-0.16	1.71%	2.27%	1.38%
Nc1ccc(C(=O)O)c(O)c1 [aminosalicylate]	-3.85	-0.82	-0.9%	0.11%	0.97%
O=C(/C=C/C=C/c1ccc2c(c1)OCO2)N1CCCCC1 [piperine]	-1.58	-1.88	-3.68%	-2.45%	5.15%
CCC(=O)OCC(=O)[C@@]1(OC(=O)CC)[C@H](C)C[C@H]2[C@H]3[C@H]([C@@H](O)C[C@@]21C)[C@@]1(C)C=CC(=O)C=C1C[C@H]3Cl [alclometasone-dipropionate]	3	0.48	1.16%	1.07%	-2.92%
CCCCCCc1ccc(O)cc1O [hexylresorcinol]	1.73	1.1	2.21%	4.02%	3.14%
CC(C)(C)c1ccc(-c2nc3ccccc3[nH]2)cc1	-0.43	-0.22	1.49%	3.96%	4.75%

Reference: the supplement of paper PMC13380429
